Assay [1] concerns Zika virus NS2B-NS3 protease (unlinked). The experiment in a line: Optimization of GU AMC qHTS for Zika virus inhibitors: Unlinked NS2B-NS3 protease assay (AID 1347151). Also: nearly all actives have a fitted effect of over 80% in size. Also: potency is read from the fitted curve at half-maximal effect. Summed up: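 In this qHTS, compounds acted on 25 nM unlinked Zika NS2B–NS3 in pH 8.0 Tris/Tween buffer. Cleavage of an AMC peptide ran 15 min at room temperature, to about 20% conversion.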
In general terms: qHTS replaces the single test concentration by a dilution series.

Assay [2] addresses N-terminal Xaa-Pro-Lys N-methyltransferase 1 (Homo sapiens) (UniProt Q9BV86). The assay can be described thus: qHTS Assay for Inhibitors of N-terminal methyltransferase 1 (NTMT1): LOPAC validation of the NTMT1 SAHH-coupled ThioGlo3 Assay (AID 1347143).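 Also: SAH from peptide methylation measured as thiol fluorescence via SAHH coupling and ThioGlo3; nearly all actives have a fitted effect of over 70% in size.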 Also: potency is read from the fitted curve at half-maximal effect. Summed up: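 Recombinant human NTMT1 (125nM) was pre-incubated 1 min at room temperature with compounds over a concentration range, then a mix of 100uM SAM, 10uM SAHH and 15uM ThioGlo3 (concentrations in added reagent) was added. ThioGlo3 fluorescence (ex 340/em 450nm) after 30 min was normalized to the initial reading.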

For assay [3], the system named is Zika virus NS2B-NS3 protease. The assay can be described thus: Primary screen GU AMC qHTS for Zika virus inhibitors (AID 1347154). Also: nearly all actives have a fitted effect of over 70% in size. Summed up: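 Unlinked Zika NS2B hydrophilic domain–NS3 protease complex at 25 nM in 10 mM Tris-HCl pH 8.0, 0.01% Tween 20, with an AMC peptide substrate. Fluorescence change (340/450 nm) over 15 min at room temperature, normalized to controls, fitted to 4-parameter Hill.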

Assay [4] is described as follows: Confirmatory screen GU Rhodamine qHTS for Zika virus inhibitors qHTS (AID 1347157). Also: potency is read from the fitted curve at half-maximal effect; nearly all actives have a fitted effect of over 70% in size. Particulars: purified enzyme assay, Rhodamine110 substrate fluorescence, 15 min. Summed up: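 Compounds, tested up to 114 microM, were incubated for 15 minutes with 25 nM unlinked NS2B-NS3 protease at pH 8.0. Cleavage of 1.5 microM Rhodamine110 substrate was then followed by fluorescence for 15 minutes.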

Assay [5] can be described thus: ZIKV-mCherry secondary qHTS for Zika virus inhibitors (AID 1347158). Also: top concentration of the series differs between compounds. An outline of the steps:
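After overnight seeding at 37 °C, Vero cells receive compound and then ZIKV-mCherry (MOI 1). Following 48-72 h infection, cells are fixed, counterstained with Hoechst, and imaged; percent infected cells is derived from an mCherry intensity cut-off of 450 RFU.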

Assay [6] can be described thus: Confirmatory screen NINDS Rhodamine qHTS for Zika virus inhibitors (AID 1347161). Also: potency is read from the fitted curve at half-maximal effect; nearly all actives have a fitted effect of over 60% in size. Summed up:
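Purified linked NS2B-NS3 protease (NS2B hydrophilic domain joined to NS3 protease by flexible linker), 25 nM in 10 mM Tris-HCl pH 8.0, 0.01% Tween 20. Compounds titrated, 15 min preincubation at room temperature; 1.5 microM Rhodamine110 substrate, FITC fluorescence change over 15 min.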

Assay [7] concerns Zika virus NS2B-NS3 protease (linked construct). The experiment in a line: Confirmatory screen NINDS AMC qHTS for Zika virus inhibitors (AID 1347152). Also: nearly all actives have a fitted effect of over 70% in size. Also: potency is read from the fitted curve at half-maximal effect. An outline of the steps: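 Concentration-response confirmation used the NINDS linked protease (NS2B hydrophilic domain joined to NS3 protease domain), 1 nM, with a 15-min compound preincubation. Substrate, Nle-KRR-AMC at 10 microM, was read by UV fluorescence before and after 15 min.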

Assay [8] deals with Zika virus NS2B-NS3 protease (unlinked complex). The experiment in a line: Confirmatory screen GU AMC qHTS for Zika virus inhibitors (AID 1347153). Also: nearly all actives have a fitted effect of over 70% in size. Summed up: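 Compounds were preincubated 15 min at room temperature with 25 nM noncovalent NS2B-NS3 protease at pH 8.0; AMC substrate added at 10 microM and 15-min fluorescence gain (340/450 nm) converted to percent inhibition, fitted 4-parameter.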

Assay [9] shares this test system. The assay can be described thus: Primary screen GU Rhodamine qHTS for Zika virus inhibitors: Unlinked NS2B-NS3 protease assay (AID 1347159). Also: nearly all actives have a fitted effect of over 60% in size. Summed up: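 Percent inhibition derives from the 15-min fluorescence change (ex 480, em 540 nm), normalized to no-enzyme and no-inhibitor wells. Reactions contained 25 nM NS2B-NS3 complex and 1.5 microM substrate in 10 mM Tris-HCl pH 8.0.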

For assay [10], the system named is Zika virus NS2B-NS3 protease (linked construct). The experiment in a line: Primary screen NINDS Rhodamine qHTS for Zika virus inhibitors (AID 1347160). Also: nearly all actives have a fitted effect of over 55% in size. Also: potency is read from the fitted curve at half-maximal effect. An outline of the steps: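 In 10 mM Tris-HCl pH 8.0 containing 0.01% Tween 20, linked NS2B-NS3 protease (25 nM final) is exposed to test compounds for 15 min. Cleavage of 1.5 microM Rhodamine110 substrate is tracked by fluorescence over 15 min.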

In a further assay the target is Furin (Homo sapiens) (UniProt P09958). The assay can be described thus: Furin counterscreen qHTS for Zika virus inhibitors (AID 1347149). Also: nearly all actives have a fitted effect of over 70% in size. Also: potency is read from the fitted curve at half-maximal effect. Summed up: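 Fluorogenic cleavage of BOC-RVRR-AMC (2 microM final, Km ~15 µM) was monitored (ex 340, em 450 nm) at 37C after 15 min RT preincubation of 5 nM furin with compounds in HEPES pH 7.0 buffer with CaCl2 and Triton X-100. Percent inhibition was fitted to a 4-parameter Hill curve.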
(A counterscreen serves to expose hits that act by an unwanted route or on another target.)

Where “and” joins values, the source holds several entries; their conditions need not be identical. Equal entries are not always repeated. Inconclusive results are not listed. Where a call stands in place of a potency, no number is given. Calls of active or inactive are those of the source. Calls follow the shape of the dose curve; as a rule, active = well fitted curve in the direction sought with a large enough effect; inconclusive = small, poorly fitted or top-dose-only effect, or another doubt; inactive = no such curve, though single readings can be large; an effect the other way counts as inactive or inconclusive.

N-terminal Xaa-Pro-Lys N-methyltransferase 1 (Homo sapiens), sequence (Q9BV86 whole entry, looked up): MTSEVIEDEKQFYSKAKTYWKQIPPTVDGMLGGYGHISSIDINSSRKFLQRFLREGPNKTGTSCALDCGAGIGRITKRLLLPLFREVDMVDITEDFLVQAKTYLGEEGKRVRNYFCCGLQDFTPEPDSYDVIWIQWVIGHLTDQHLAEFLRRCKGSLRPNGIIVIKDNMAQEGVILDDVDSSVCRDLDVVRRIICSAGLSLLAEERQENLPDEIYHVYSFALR
Furin (Homo sapiens), sequence (P09958 whole entry, looked up): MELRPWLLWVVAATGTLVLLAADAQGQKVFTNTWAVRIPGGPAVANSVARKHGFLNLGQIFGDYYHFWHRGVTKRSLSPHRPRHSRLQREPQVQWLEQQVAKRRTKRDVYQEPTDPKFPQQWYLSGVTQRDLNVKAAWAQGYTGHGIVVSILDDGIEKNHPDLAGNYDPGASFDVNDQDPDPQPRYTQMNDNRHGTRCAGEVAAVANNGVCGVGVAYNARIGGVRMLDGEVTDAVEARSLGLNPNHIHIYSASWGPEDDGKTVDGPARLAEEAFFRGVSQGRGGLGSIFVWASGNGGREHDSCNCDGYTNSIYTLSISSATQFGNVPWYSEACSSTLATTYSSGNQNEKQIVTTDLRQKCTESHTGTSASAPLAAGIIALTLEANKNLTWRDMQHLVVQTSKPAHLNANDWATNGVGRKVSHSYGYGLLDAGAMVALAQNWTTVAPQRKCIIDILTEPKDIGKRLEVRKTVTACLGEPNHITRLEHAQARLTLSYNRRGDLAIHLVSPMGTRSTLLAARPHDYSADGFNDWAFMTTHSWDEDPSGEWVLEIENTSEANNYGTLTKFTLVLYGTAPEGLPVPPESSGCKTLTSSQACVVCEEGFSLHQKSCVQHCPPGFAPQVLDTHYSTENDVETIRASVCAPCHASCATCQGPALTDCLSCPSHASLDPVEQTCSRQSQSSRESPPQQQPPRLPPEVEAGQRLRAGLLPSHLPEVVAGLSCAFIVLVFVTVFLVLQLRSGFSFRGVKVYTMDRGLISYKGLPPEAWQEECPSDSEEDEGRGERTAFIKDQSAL

For the compound `Nc1ccn([C@@H]2O[C@H](CO)[C@@H](O)[C@@H]2O)c(=O)n1`, in assay [1], the Potency entry is “inactive”.

Regarding `O=C(c1ccc(Cl)cc1)N1CCN(c2ccc([N+](=O)[O-])c3ncccc23)CC1`, in assay [1], the Potency entry is “inactive”.

On to `O=C(Nc1cccc(C(=O)Nc2ccc(S(=O)(=O)O)c3cc(S(=O)(=O)O)cc(S(=O)(=O)O)c23)c1)Nc1cccc(C(=O)Nc2ccc(S(=O)(=O)O)c3cc(S(=O)(=O)O)cc(S(=O)(=O)O)c23)c1`, for which the Potency entry in assay [2] and in [3] was “inactive” throughout. Besides, the Potency in [4] is 2.82 µM (active) and 1.41 µM (active); in assay [6], 2 µM (active) and 1.26 µM (active). Also, the compound was classed as inactive in assay [5].

Regarding `CO/N=C(\C(=O)N[C@@H]1C(=O)N2C(C(=O)O)=C(COC(C)=O)CS[C@H]12)c1csc(N)n1`, the Potency result in assay [1] was “inactive”.

For `Fc1cccc(/C=N/N=C/c2cccc(F)c2)c1`, in [1], the Potency result was “inactive”.

`CCN1/C(=C/C(C)=O)Sc2ccc(OC)cc21`: in assay [1], the Potency result was “inactive”.

Consider `CCCCN(CC)c1nc(C)nc2c1c(C)cn2-c1c(C)cc(C)cc1C`, for which the Potency in assay [1] was 26.7 µM (active). Also, the Potency result in assay [7], in assay [9] and in assay [10] was “inactive” throughout. Also, the outcome in assay [8] was inactive.

For `C[N+]1(C)C2CC(OC(=O)[C@H](CO)c3ccccc3)CC1C1OC12` (stereo not given in full), in [1], the Potency result is “inactive”.

`CN(C)c1nc(N)c(C(=O)N=C(N)N)nc1Cl`: the Potency result in assay [1] is “inactive”.

For `O=[N+]([O-])c1ccc(CSc2ncnc3c2ncn3[C@@H]2O[C@H](CO)[C@@H](O)[C@H]2O)cc1`, the Potency result in [1] was “inactive”.

In the case of `COc1ccc(Br)cc1S(=O)(=O)NC(=O)/C=C/c1ccccc1Cc1ccc2ccccc2c1`, the Potency was 27 µM (active) in the assay with Furin (Homo sapiens), 5.32 µM (active) in assay [1], 10.8 µM (active) in assay [7] and 1.96 µM (active) in assay [6].

With `O=c1cc(-c2ccccc2)oc2c(O)c(O)ccc12`, the Potency is 56.2 µM (active) in assay [2] and 6.97 µM (active) in [10].

`Cc1ccccc1CNc1ncnc2c1ncn2C1OC(CO)C(O)C1O` (stereo not given): the Potency result in the assay with Furin (Homo sapiens) was “inactive”.

On to `CC1OC1P(=O)(O)O` (stereo not given), for which, in assay [1], the Potency result was “inactive”.

For `O=C1NC(=O)/C(=C/c2ccc3nccnc3c2)S1`, the Potency entry in assay [1] is “inactive”.

Regarding `CC(C)CC(NP(=O)(O)O[C@@H]1O[C@@H](C)[C@H](O)[C@@H](O)[C@H]1O)C(=O)NC(Cc1c[nH]c2ccccc12)C(=O)O` (stereo not given in full), in [1], the Potency entry was “inactive”.

With `CCCCCCCCCCCCCCCCCC(=O)OC(CC(=O)O)C[N+](C)(C)C` (stereo not given), the Potency result in assay [1] is “inactive”.

Regarding `C[N+](C)(C)CCOP(=O)(O)OP(=O)([O-])OC[C@H]1O[C@@H](n2ccc(N)nc2=O)[C@H](O)[C@@H]1O`, the Potency result in assay [1] was “inactive”.

Take `NCC1OC(O[C@H]2[C@H](O)[C@@H](OC3C(O)C(N)CC(N)C3OC3OC(CO)C(O)C(O)C3N)O[C@@H]2CO)C(N)C(O)C1O` (stereo not given in full): in assay [1], the Potency result was “inactive”.

Consider `COc1ccccc1CN[C@@H]1CCCN[C@@H]1c1ccccc1`, for which, in assay [1], the Potency entry was “inactive”.

Turning to `C=CC(C)=C[C@@]1(C)SC(=O)C(C)=C1O`, the Potency result in assay [1] is “inactive”.

Take `NC(=S)c1ccc[n+]([C@@H]2O[C@@H](COP(=O)([O-])OP(=O)(O)OC[C@H]3O[C@@H](n4cnc5c(N)ncnc54)[C@H](OP(=O)(O)O)[C@@H]3O)C(O)C2O)c1` (stereo not given in full): the Potency entry in assay [1] is “inactive”.

For `CCNc1nc2c(ncn2[C@H]2C[C@H](O)[C@@H](CO)O2)c(=O)[nH]1`, the Potency result in [2], in [9] and in assay [10] was “inactive” throughout.

On to `NC(N)=NC(=O)c1nc(Cl)c(N2CCCCCC2)nc1N`, for which, in [1], the Potency result was “inactive”.

For the compound `O=P(O)(O)C(Cl)(Cl)P(=O)(O)O`, the Potency entry in assay [1] is “inactive”.

Regarding `Fc1ccc2[nH]c(CN3CCN(c4ccccn4)CC3)cc2c1`, the Potency entry in assay [9] and in assay [10] was “inactive” throughout.

As for `O=[N+]([O-])c1ccc(CNc2nc(NCc3cccc(C(F)(F)F)c3)nc3nc[nH]c23)cc1`, the Potency result in assay [9] and in assay [10] was “inactive” in each case.

Regarding `O=C(O)c1cc(=O)c2ccccc2[nH]1`, the Potency result in assay [3] was “inactive”.

As for `O=C(O)CC1CC(c2ccccc2)=NO1` (stereo not given), the Potency entry in assay [9] was “inactive”.

(Values after PubChem BioAssay (NCATS).)
